Measurements published in the supplement of paper PMC11732987, “Enantioselective OTUD7B fragment discovery through chemoproteomics screening and high-throughput optimisation” (Communications Chemistry, 2025).

Key:
Experiment in all cases: log2 ratio of Biotin-Ahx-Ub-VS probe labelling (fragment/DMSO); higher = less target engagement (more negative = stronger competition), active = hit call of the paper (q ≤ 0.05, log2 ratio ≤ -1)
Conditions in all cases: compound concentration: 200 uM; treatment time: 3 h
USP34 = USP34 (UniProt Q70CQ2)
Outline: (§1)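 Using Biotin-Ahx-Ub-VS at 0.5 µM final for 1 h, DUBs were labelled in HEK293T lysate (495 µg per sample) that had first been treated in triplicate with fragment at 200 µM or vehicle for 3 h. NeutrAvidin enrichment, LysC and trypsin digestion and diaPASEF LC-MS/MS followed. Spectronaut label-free quantities were global-median-normalised. Values are average log2 fragment/vehicle ratios by unpaired t-test, using proteins with ≥2 unique peptides.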

USP36 = target: T1, USP36 (UniProt Q9P275)
T1 sequence (whole entry): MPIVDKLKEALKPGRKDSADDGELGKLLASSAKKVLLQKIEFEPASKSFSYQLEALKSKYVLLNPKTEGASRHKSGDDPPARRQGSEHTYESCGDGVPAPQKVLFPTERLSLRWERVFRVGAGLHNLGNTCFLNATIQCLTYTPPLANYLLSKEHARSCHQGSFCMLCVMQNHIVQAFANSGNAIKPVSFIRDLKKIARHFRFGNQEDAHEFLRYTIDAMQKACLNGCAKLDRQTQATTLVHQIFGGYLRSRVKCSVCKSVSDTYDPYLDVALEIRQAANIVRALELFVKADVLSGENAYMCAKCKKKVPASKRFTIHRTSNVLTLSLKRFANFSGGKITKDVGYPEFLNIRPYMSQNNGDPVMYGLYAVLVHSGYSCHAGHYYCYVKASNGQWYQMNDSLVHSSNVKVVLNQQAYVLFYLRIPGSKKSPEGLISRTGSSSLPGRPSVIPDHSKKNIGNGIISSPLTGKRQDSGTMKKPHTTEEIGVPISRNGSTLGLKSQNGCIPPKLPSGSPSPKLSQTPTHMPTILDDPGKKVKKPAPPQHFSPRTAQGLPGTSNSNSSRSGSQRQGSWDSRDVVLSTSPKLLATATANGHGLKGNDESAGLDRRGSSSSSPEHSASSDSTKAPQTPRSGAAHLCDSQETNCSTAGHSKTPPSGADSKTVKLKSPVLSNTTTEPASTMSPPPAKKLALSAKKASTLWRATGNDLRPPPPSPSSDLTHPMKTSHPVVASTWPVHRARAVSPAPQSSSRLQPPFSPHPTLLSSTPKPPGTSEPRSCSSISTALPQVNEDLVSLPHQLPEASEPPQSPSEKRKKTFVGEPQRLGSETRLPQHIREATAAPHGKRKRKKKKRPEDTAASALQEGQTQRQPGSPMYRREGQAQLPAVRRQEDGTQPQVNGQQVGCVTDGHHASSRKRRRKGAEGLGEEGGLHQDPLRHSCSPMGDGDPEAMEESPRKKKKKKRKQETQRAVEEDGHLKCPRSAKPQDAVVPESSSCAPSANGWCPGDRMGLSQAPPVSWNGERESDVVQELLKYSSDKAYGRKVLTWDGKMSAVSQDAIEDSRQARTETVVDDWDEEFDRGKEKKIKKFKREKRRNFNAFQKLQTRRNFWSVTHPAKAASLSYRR
Outline: as §1

USP38 = target: T2, USP38 (UniProt Q8NB14)
T2 sequence (whole entry): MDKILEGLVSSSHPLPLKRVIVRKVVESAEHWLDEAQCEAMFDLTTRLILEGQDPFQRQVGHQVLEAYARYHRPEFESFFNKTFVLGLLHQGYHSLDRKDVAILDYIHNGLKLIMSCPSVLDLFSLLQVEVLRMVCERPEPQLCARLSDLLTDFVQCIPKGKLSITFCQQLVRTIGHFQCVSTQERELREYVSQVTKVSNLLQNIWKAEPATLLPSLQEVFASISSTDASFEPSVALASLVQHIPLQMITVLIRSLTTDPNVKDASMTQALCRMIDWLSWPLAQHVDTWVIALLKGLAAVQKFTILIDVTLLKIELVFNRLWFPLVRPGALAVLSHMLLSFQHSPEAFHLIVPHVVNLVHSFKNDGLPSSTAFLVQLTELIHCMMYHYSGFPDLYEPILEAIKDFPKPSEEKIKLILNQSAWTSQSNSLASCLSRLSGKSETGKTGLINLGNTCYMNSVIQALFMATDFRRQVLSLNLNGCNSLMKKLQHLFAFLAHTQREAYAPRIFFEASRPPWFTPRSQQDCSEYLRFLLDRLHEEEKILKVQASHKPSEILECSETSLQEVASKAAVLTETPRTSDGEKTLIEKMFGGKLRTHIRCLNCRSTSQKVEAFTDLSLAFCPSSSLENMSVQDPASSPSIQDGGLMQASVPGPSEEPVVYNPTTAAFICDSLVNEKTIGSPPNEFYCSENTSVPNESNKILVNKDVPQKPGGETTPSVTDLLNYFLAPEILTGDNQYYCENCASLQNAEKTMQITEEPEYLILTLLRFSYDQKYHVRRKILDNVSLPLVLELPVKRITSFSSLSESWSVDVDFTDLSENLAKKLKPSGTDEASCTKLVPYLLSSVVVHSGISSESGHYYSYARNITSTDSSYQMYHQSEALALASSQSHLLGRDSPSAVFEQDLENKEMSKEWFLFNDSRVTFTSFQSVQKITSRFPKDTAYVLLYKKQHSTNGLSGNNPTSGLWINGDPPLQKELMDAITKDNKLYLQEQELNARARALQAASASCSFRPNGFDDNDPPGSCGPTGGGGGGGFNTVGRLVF
Outline: as §1

USP39 = target: T3, USP39 (UniProt Q53GS9)
T3 sequence (whole entry): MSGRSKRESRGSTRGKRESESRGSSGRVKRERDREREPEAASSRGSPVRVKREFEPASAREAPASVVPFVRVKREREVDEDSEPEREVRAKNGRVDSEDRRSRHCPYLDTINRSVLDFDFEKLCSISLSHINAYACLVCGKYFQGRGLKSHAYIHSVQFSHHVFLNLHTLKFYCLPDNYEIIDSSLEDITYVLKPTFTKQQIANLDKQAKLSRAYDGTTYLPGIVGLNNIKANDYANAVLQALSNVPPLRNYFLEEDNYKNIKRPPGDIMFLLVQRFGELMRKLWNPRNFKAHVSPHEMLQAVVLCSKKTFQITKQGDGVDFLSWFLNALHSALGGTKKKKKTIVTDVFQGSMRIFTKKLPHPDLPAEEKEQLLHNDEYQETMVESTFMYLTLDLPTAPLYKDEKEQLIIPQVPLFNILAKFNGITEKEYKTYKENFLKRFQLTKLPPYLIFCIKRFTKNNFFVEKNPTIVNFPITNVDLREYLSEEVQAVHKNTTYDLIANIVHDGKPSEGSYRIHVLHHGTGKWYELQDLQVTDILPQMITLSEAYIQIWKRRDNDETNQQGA
Outline: as §1

USP4 = target: T4, USP4 (UniProt Q13107)
T4 sequence (whole entry): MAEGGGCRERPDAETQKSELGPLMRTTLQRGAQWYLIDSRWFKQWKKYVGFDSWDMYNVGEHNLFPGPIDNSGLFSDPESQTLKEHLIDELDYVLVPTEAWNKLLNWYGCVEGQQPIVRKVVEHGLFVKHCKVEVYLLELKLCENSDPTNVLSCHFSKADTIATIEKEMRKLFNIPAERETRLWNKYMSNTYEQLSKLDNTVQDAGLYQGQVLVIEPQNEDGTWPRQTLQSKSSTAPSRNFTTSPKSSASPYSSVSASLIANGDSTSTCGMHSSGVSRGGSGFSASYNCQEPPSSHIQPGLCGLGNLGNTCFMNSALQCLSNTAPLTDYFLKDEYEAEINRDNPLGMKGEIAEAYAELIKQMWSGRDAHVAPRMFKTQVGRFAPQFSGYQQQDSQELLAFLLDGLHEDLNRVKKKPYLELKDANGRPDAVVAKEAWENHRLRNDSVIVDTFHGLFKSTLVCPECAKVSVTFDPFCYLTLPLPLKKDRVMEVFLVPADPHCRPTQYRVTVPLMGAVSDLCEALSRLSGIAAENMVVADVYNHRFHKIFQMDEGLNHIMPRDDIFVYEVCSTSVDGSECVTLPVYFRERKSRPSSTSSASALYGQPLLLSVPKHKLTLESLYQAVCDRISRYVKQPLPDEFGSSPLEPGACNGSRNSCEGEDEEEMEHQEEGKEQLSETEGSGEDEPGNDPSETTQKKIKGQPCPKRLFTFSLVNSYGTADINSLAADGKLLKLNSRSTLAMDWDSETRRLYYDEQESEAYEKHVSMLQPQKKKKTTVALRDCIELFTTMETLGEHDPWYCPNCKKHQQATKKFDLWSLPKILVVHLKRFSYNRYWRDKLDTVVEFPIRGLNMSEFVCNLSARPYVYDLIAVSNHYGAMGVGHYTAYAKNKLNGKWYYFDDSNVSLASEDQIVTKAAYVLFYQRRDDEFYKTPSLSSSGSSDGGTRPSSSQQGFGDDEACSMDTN
Outline: as §1

Measured: log2 ratio of Biotin-Ahx-Ub-VS probe labelling

USP34, sequence (Q70CQ2 whole entry, the tested form may be a part): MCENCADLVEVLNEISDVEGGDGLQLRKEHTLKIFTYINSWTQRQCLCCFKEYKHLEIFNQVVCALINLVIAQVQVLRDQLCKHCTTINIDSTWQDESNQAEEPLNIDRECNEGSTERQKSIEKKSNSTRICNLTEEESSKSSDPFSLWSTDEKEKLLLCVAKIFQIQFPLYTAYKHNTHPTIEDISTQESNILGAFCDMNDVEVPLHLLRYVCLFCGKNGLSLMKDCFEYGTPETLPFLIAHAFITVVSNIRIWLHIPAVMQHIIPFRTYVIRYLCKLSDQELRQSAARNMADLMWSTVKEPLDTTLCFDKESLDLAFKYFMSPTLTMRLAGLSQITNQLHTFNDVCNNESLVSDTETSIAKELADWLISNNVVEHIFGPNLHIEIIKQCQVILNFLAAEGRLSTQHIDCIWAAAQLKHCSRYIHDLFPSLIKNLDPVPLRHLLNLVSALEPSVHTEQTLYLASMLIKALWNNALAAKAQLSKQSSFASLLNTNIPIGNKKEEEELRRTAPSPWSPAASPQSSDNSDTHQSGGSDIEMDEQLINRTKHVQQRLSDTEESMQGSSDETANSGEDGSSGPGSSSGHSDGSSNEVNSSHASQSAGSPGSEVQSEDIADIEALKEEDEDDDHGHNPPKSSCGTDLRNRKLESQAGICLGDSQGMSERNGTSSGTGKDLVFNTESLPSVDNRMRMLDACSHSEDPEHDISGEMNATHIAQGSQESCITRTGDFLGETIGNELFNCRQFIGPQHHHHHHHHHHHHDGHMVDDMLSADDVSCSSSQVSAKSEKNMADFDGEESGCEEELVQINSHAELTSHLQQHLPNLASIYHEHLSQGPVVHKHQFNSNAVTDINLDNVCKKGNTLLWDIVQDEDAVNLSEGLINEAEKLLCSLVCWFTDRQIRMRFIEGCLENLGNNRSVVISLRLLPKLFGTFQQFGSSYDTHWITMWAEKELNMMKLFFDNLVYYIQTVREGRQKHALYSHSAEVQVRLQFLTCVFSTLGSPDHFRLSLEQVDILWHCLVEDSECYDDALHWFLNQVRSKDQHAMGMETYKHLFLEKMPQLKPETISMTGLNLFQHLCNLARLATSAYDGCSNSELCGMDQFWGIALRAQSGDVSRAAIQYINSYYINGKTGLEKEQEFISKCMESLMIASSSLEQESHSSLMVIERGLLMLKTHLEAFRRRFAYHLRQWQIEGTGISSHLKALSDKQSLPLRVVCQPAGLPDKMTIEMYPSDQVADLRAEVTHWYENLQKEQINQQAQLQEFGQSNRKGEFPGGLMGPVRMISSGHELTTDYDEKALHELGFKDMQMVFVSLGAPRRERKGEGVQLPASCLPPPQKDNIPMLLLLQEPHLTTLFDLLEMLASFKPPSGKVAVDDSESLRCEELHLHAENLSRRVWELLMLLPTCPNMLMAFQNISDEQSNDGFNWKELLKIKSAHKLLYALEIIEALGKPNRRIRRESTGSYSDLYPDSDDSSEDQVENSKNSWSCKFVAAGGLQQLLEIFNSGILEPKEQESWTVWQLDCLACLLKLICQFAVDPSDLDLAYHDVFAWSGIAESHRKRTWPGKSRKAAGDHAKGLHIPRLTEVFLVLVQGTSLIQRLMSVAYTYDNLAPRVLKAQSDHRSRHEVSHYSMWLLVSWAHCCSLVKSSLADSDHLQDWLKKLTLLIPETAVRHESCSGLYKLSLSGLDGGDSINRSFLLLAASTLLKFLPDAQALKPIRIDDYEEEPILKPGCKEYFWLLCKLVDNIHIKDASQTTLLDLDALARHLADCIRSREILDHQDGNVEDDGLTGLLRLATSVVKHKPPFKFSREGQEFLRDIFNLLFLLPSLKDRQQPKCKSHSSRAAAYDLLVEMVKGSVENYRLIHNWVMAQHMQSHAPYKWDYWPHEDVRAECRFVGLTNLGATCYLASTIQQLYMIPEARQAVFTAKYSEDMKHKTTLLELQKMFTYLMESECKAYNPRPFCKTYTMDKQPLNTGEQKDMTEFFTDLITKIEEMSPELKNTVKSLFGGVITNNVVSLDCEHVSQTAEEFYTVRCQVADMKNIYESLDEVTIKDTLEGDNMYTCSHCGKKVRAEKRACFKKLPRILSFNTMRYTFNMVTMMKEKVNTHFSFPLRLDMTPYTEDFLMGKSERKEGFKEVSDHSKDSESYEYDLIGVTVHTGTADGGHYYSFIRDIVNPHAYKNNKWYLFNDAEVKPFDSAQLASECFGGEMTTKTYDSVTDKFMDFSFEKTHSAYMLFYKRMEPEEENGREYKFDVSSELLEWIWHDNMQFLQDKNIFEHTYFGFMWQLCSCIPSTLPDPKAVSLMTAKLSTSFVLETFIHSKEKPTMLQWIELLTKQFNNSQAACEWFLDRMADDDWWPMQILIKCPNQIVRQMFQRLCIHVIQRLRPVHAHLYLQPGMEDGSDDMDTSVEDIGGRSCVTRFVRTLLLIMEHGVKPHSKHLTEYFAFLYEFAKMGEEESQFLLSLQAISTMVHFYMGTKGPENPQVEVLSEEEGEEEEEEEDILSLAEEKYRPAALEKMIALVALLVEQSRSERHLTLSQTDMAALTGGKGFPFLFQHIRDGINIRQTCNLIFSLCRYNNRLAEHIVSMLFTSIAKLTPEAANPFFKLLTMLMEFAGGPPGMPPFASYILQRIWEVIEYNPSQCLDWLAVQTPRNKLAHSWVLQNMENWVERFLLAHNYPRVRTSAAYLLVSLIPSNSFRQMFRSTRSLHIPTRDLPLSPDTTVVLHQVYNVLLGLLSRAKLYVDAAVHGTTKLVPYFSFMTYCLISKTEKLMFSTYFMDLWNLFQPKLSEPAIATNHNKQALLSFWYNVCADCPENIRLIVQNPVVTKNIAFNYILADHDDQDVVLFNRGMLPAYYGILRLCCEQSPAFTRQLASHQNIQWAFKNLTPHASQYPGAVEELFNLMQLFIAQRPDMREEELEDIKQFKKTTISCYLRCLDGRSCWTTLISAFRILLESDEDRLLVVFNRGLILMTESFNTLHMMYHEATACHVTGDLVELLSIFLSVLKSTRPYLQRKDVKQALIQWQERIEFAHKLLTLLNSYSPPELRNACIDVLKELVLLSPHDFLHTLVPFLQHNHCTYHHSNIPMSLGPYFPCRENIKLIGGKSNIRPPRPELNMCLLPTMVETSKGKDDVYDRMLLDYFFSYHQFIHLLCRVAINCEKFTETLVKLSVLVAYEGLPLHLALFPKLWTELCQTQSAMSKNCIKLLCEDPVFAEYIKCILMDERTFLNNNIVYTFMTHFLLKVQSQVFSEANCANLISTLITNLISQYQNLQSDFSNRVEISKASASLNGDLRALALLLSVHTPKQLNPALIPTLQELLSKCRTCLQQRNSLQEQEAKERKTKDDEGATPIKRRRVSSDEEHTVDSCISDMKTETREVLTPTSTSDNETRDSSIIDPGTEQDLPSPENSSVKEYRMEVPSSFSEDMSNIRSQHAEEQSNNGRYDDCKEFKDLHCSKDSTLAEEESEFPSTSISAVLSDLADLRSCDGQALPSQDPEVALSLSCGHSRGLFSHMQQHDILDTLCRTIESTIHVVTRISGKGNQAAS

CCC(NC(=O)CCl)c1ccc(Cl)cc1 (stereo not given)
inactive: USP34 -0.142 | USP36 -0.231 | USP38 0.0692 | USP39 0.0269 | USP4 0.0111
